For 40 compounds, outcome and AC50 results are on record in PubChem BioAssay (EPA / NIEHS).

Activity calls are given as the source filed them. The calls were made as follows: active = hit-call score of the fitted dose curve at least 0.9, where 1 is the maximum; inactive = score below 0.9.

For this experiment, the target named is Heat shock factor protein 1 (Homo sapiens) (UniProt Q00613). Nature of the experiment: ATG_HSE_CIS: Attagene CIS-FACTORIAL HepG2 Assay for human Heat Shock Transcription Factor 1 (HSE) (AID 2282953). To be noted: HepG2 HSE cis-reporter, Attagene RNA transcription; actives raise or lower the signal. On the procedure: ATG_CIS is a cell-based, multiplexed-readout assay that uses HepG2, a human liver cell line, with measurements taken at 24 hours after chemical dosing in a 24-well plate.ATG_HSE_CIS is one of 52 assay component(s) measured or calculated from the ATG_CIS assay. It is designed to make measurements of mRNA induction, a form of inducible reporter, as detected with fluorescence intensity signals by Reverse transcription polymerase chain reaction (RT-PCR) and Capillary electrophoresis technology.Data from the assay component ATG_HSE_CIS was analyzed into 1 assay endpoint. This assay endpoint, ATG_HSE_CIS, was analyzed with bidirectional fitting relative to DMSO as the negative control and baseline of activity. Using a type of inducible reporter, measures of mRNA for gain or loss-of-signal activity can be used to understand the reporter gene at the transcription factor-level as they relate to the gene HSF1. Furthermore, this assay endpoint can be referred to as a primary readout, because this assay has produced multiple assay endpoints where this one serves a reporter gene function. To generalize the intended target to other relatable targets, this assay endpoint is annotated to the dna binding intended target family, where the subfamily is heat shock protein.
Heat shock factor protein 1 (Homo sapiens), sequence (Q00613 whole entry, looked up): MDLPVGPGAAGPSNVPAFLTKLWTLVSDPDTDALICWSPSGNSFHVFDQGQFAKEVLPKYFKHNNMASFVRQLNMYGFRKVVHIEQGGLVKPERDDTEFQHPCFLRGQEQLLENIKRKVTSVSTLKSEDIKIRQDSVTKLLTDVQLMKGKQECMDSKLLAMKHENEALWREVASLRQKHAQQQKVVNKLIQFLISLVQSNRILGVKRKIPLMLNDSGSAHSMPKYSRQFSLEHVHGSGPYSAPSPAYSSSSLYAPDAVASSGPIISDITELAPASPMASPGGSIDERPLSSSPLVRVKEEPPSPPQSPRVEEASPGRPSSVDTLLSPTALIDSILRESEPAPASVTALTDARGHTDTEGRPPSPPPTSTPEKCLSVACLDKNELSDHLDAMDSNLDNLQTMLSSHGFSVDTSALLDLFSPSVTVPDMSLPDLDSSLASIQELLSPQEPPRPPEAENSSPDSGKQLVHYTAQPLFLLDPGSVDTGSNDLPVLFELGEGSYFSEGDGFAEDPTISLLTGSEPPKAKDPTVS
Human liver HepG2 cells are transiently transfected with multiple reporter transcription units (MRTUs) in 6-well plates using FuGene 6 reagent (Roche; 3 ml FuGene/1 mg DNA). The MRTU constructs are regulated by a cis-regulating element (promoter). […] A major difference between the CIS and TRANS system is that in CIS activities of endogenous TFs are measured, whereas the TRANS assay evaluates changes in activities of exogenous, chimeric NR-Gal4 proteins. […] At the end of 24 hour incubation, total RNA was isolated using TriZol reagent (Invitrogen). The isolated RNA is then reverse-transcribed using oligo(dT) primer and Mo-MLV reverse transcriptase (Invitrogen) with DNAse I (Ambion) treatment for 30 min. The one-tenth of the produced cDNA was amplified by PCR using Taq DNA polymerase (Invitrogen) and two reporter sequence-specific primers. The PCR products were fluorescently labeled by primer extension with 6-arboxyfluorescein (6-FAM) 5'-labeled reporter sequence-specific primer (2 min at 95 C, 20 s at 68 C and 10 min at 72 C) and these products were digested with 5U of HpaI (New England Biolabs) for 2h at 37 C. The fragments were purified using Qiaquick PCR columns (Qiagen), analyzed on an ABI 3130xL genetic analyzer (Applied Biosystems) with peak positions identified by using a set of X-rhodamine (ROX)-labeled MapMarker1000 molecular weight standards (BioVentures). The raw capillary electrophoresis data was processed using Attagraph software (Attagene).
With `CS(=O)(=O)c1ccc(C(=O)C2C(=O)CCCC2=O)c([N+](=O)[O-])c1`, the result was inactive.

With `Clc1nc(Cl)nc(Nc2ccccc2Cl)n1`, the result was inactive.

Consider `CC(C)N1C(=O)N(c2ccccc2)CSC1=NC(C)(C)C`, for which the outcome was inactive.

Turning to `C=C(C)CN(CC)c1c([N+](=O)[O-])cc(C(F)(F)F)cc1[N+](=O)[O-]`, the compound was called inactive.

On to `COc1cc(OC)nc(NC(=O)NS(=O)(=O)c2ncccc2OCC(F)(F)F)n1`, for which the call was inactive.

Take `Clc1cccc(C(Cl)(Cl)Cl)n1`: the compound was called inactive.

As for `Cc1c(COC(=O)[C@@H]2[C@H](/C=C(\Cl)C(F)(F)F)C2(C)C)cccc1-c1ccccc1`, the compound was classed as inactive.

With `CC1(C)C(C=C(Cl)Cl)C1C(=O)OC(C#N)c1cccc(Oc2ccccc2)c1` (stereo not given), the compound was classed as inactive.

Turning to `CCSC(=O)N1CCCCCC1`, the compound was called inactive.

On to `CCN(CC)c1nc(C)cc(OP(=S)(OC)OC)n1`, for which the result was inactive.

Regarding `CCOc1nc(C(Cl)(Cl)Cl)ns1`, the result was inactive.

Consider `Cc1cnc(C2=NC(C)(C(C)C)C(=O)N2)c(C(=O)O)c1` (stereo not given), for which the outcome was inactive.

In the case of `CN=C=S`, the compound was classed as inactive.

As to `Nc1c(Cl)c(F)nc(OCC(=O)O)c1Cl`, the call was inactive.

As to `COC(=O)N(C(=O)N1CO[C@@]2(C(=O)OC)Cc3cc(Cl)ccc3C2=N1)c1ccc(OC(F)(F)F)cc1`, the call was inactive.

Regarding `CCCCC(O)(Cn1cncn1)c1ccc(Cl)cc1Cl` (stereo not given), the half-maximal activity concentration (AC50) was 76.2 µM (active).

Consider `CC(C)N1C(=O)c2ccccc2NS1(=O)=O`, for which the call was inactive.

As for `COC(=O)c1c(C(F)F)nc(C(F)(F)F)c(C2=NCCS2)c1CC(C)C`, the compound was called inactive.

Regarding `Nc1c(Cl)c(Cl)nc(C(=O)O)c1Cl`, the result was inactive.

`Cn1c(-c2ccccc2)cc(-c2ccccc2)[n+]1C`: the outcome was inactive.

Take `O=c1n(Cl)c(=O)n(Cl)c(=O)n1Cl`: the compound was called inactive.

As for `CCCCC(C#N)(Cn1cncn1)c1ccc(Cl)cc1` (stereo not given), the compound was called inactive.

With `CSC(=O)c1c(C(F)F)nc(C(F)(F)F)c(C(=O)SC)c1CC(C)C`, the result was inactive.

`CN/C(=N\[N+](=O)[O-])NCc1cnc(Cl)s1`: the outcome was inactive.

Turning to `N#Cc1c[nH]cc1-c1cccc2c1OC(F)(F)O2`, the call was inactive.

Take `O=C1C2CC=CCC2C(=O)N1SC(Cl)(Cl)Cl` (stereo not given): the call was inactive.

Regarding `CC1(C)CON(Cc2ccccc2Cl)C1=O`, the result was inactive.

With `O=C(Nc1ccccc1-c1ccc(Cl)cc1)c1cccnc1Cl`, the compound was classed as inactive.

For `CC1(C)C(C(=O)OC(C#N)c2cccc(Oc3ccccc3)c2)C1(C)C` (stereo not given), the outcome was inactive.

`COc1cc(Cl)c(OC)cc1Cl`: the compound was classed as inactive.

As to `COCc1cnc(C2=NC(C)(C(C)C)C(=O)N2)c(C(=O)O)c1` (stereo not given), the outcome was inactive.

As for `Cc1nc(N(C)C)nc(OC(=O)N(C)C)c1C`, the result was inactive.

With `COP(=S)(OC)Oc1ccc([N+](=O)[O-])c(C)c1`, the compound was called inactive.

Regarding `CCN(CC)C(=O)C(C)Oc1cccc2ccccc12` (stereo not given), the compound was classed as inactive.

With `CCCCOCN(C(=O)CCl)c1c(CC)cccc1CC`, the outcome was inactive.

For `O=C(O)c1c(Cl)ccc2cc(Cl)cnc12`, the result was inactive.

For `COc1ccc(-c2ccccc2)cc1NNC(=O)OC(C)C`, the AC50 is 50 µM (active).

Take `CCNP(=S)(OC)O/C(C)=C/C(=O)OC(C)C` (stereo not given): the outcome was inactive.

Turning to `OC(c1ccc(Cl)cc1)(c1ccc(Cl)cc1)C(Cl)(Cl)Cl`, the compound was called inactive.

With `COCC(=O)N(c1c(C)cccc1C)C(C)C(=O)OC` (stereo not given), the compound was classed as inactive.

The AC50 is the midpoint of the concentration-response curve, whichever way the signal moves.
